Assay outcomes as filed in PubChem.
p53ts 39C kill: qHTS Screen for Compounds that Selectively Target Cancer Cells with p53 Mutations: Cytotoxicity of p53ts Cells at the Nonpermissive Temperature; H1299-p53A138V viability at 39C, ATP luminescence, 24 h; Potency, µM (top dose mostly 46.1 µM), actives largely listed as cytotoxic; actives 1.5% (n = 130,000); AID 902, 2007; also: nearly all actives have a fitted effect of over 55% in size
IkB signaling: IkB Signaling. ABC-DLBCL IkBa-CBG/CBR dual luciferase ratio, 4 h; response scale: scaled: untreated 0%, proteasome inhibitor 100%. Potency, µM (top dose mostly 57.1 µM). actives 0.04% (n = 110,000). AID 445, 2006; active = well fitted curve in the direction sought with a large enough effect in the signal ratio, not every such curve was filed as active; inconclusive = small, poorly fitted or top-dose-only effect, or a change in a side signal; the % refers to the signal ratio;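 also: the direction sought is a rising ratio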
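Curves were fitted separately to fusion (green), unfused (red) and ratio luminescence, then classed by r2, magnitude and activity. Cells: OCI-Ly3, 4 h compound plus doxycycline at 37C; 10 uM MG-132 defined full response.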
Imprint erasure: qHTS Assay for Compounds that Induce Erasure of Genomic Imprints | mouse ES Peg3-LacZ reporter, beta-gal luminescence, 40 h | Potency, µM (top dose mostly 60.7 µM), hits mostly activators | actives 0.02% (n = 110,000)
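Gelatin-coated wells received 300 freshly trypsinized female ES cells with a Peg3LacZ-Neo reporter on the maternal allele, then incubated 40 hours at 37C. BetaGlo was added for 5 minutes at room temperature before a single luminescence read.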
p53ts 32C kill: qHTS Screen for Compounds that Selectively Target Cancer Cells with p53 Mutations: Cytotoxicity of p53ts Cells at the Permissive Temperature | H1299-p53A138V at 32C, ATP luminescence viability, 24 h | Potency, µM (top dose mostly 46.1 µM), usual class: cytotoxic | actives 0.93% (n = 130,000) | AID 924, 2007; also: nearly all actives have a fitted effect of over 55% in size
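H1299-p53 A138V cells (temperature-sensitive p53) exposed 24 h to up to 46 uM compound at 32C, where p53 is wild-type in conformation. Viability read as ATP luminescence and normalised to DMSO and 100 uM tamoxifen. AC50 fitted with the Hill equation.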
Large screens that a line does not name were inactive. Sampled rows, rich in hits. Any-hit rate of the full collection: about 1.8%. Unless noted, calls follow the shape of the dose curve; as a rule, active = well fitted curve in the direction sought with a large enough effect; inconclusive = small, poorly fitted or top-dose-only effect, or another doubt; inactive = no such curve, though single readings can be large; an effect the other way counts as inactive or inconclusive.

CC(/C=C/c1cccc(Oc2ccc(F)cc2)c1)N(O)C(N)=O (configuration not stated)	none (no result: p53ts 39C kill, IkB signaling, p53ts 32C kill)
O=C(COC(=O)/C=C/c1cccc(Cl)c1)NCCC1=CCCCC1	none (no result: IkB signaling, Imprint erasure)
COc1ccc(-c2nc(S(=O)(=O)c3ccc(C)cc3)c(N3CCCCC3)o2)cc1	IkB signaling inconclusive
CC[C@H](C)[C@@H]1O[C@]2(CC[C@@H]1C)C[C@H]1C[C@H](CC=C(C)[C@@H](O[C@@H]3C[C@H](OC)[C@H](O[C@@H]4C[C@H](OC)[C@H](O)[C@H](C)O4)[C@H](C)O3)[C@@H](C)C=CC=C3CO[C@@H]4[C@@H](O)C(C)=C[C@@H](C(=O)O1)[C@]34O)O2	p53ts 39C kill 13µM, p53ts 32C kill inconclusive
Cc1ccc2nc3sc(C(=O)N4CCOCC4)c(N)c3cc2c1	p53ts 39C kill 6.3µM, IkB signaling inconclusive, p53ts 32C kill 6.3µM
CCn1cc2c(n1)-c1c(oc(C(=O)Nc3cccc(C)c3C)c1C)CC2	IkB signaling inconclusive
Cc1ccc(CSc2nc3cccnc3n2Cc2ccc(C(=O)NC3CCCCC3)cc2)cc1	p53ts 32C kill 11.2µM (no result: p53ts 39C kill, IkB signaling, Imprint erasure)
Cc1ccc(CSc2ncc(Cl)c(C(=O)NCc3ccccc3)n2)cc1	none
CCn1cc2nc(SCc3ccccc3)n(Cc3ccc(C)cc3)c(=O)c2n1	none
COc1cccc(-c2cc(=O)c3ccccc3o2)c1N	p53ts 39C kill 5µM, p53ts 32C kill 7.9µM
CCn1cc2nc(SCc3ccc(F)cc3)n(Cc3ccc(Cl)cc3)c(=O)c2n1	p53ts 39C kill 13µM, IkB signaling inconclusive
COc1cccc2oc(-c3ccc(O)cc3)cc(=O)c12	p53ts 39C kill 7.9µM, p53ts 32C kill 6.3µM
Cc1ccc2scc(N3CCN(c4cccc(C(F)(F)F)c4)CC3)c(=O)c2c1	p53ts 39C kill inconclusive
O=C(Nc1ccc2c(c1)OCO2)c1cccc(F)c1	p53ts 32C kill inconclusive
COc1ccc(C(=O)COC(=O)C(CC(C)C)N2C(=O)c3ccccc3C2=O)cc1 (configuration not stated)	p53ts 39C kill inconclusive, p53ts 32C kill 16µM (no result: IkB signaling, Imprint erasure)
Cc1ccccc1Cn1nnc2c(=O)[nH]c(C3CCCN(C(=O)c4ccc(C(C)(C)C)cc4)C3)nc21 (configuration not stated)	p53ts 39C kill 32µM, IkB signaling inconclusive
CC(C(=O)O)c1ccc(N2Cc3ccccc3C2=O)cc1 (configuration not stated)	p53ts 39C kill 10µM, p53ts 32C kill 10µM (no result: IkB signaling)
COc1cc2nc(NC(=O)c3ccc(S(=O)(=O)N4CCOCC4)cc3)sc2cc1OC	none
Cc1ccc2scc(N3CCCC(C)C3)c(=O)c2c1 (configuration not stated)	p53ts 39C kill inconclusive, IkB signaling inconclusive, p53ts 32C kill 12.6µM
CN(C)c1ccc2nc3ccc(=[N+](C)C)cc-3sc2c1	p53ts 39C kill 3.2µM
CC(C)C(=O)Nc1ccc(NC(=O)c2ccccn2)cn1	p53ts 39C kill 12.6µM, p53ts 32C kill 7.94µM
CCOc1ccc(CCNC(=O)CCCn2nc(C)c3sc4ccccc4c3c2=O)cc1	p53ts 39C kill inconclusive
CCn1c(SCC(=O)Nc2cc(C)ccc2C)nc2c(c1=O)SC(C)C2 (configuration not stated)	none
COC(=O)C(CCSC)NC(=O)CNC(=O)C1CCCCC1 (configuration not stated)	none
Cc1ccc(Cl)cc1-n1c(SCC(=O)NCc2ccccc2)nc2n[nH]c(C)c2c1=N	p53ts 39C kill inconclusive
N#Cc1cccc(NC(=O)N2CCCC3(CCN(C(=O)c4ccncc4)CC3)C2)c1	none (no result: Imprint erasure)
COc1ccc(/C=N/n2cc(-c3ccccc3)nc2N)cc1	IkB signaling inconclusive
CSc1ncc(C(=O)Nc2ccccc2C(=O)c2ccccc2)c(C)n1	none (no result: p53ts 39C kill, IkB signaling, Imprint erasure)
CCc1ccc(S(=O)(=O)Nc2cccc(-c3ccc(N4CCC(C)CC4)nn3)c2)s1	p53ts 39C kill 10µM, IkB signaling inconclusive, p53ts 32C kill 13µM
COc1ccc(C(=O)Oc2c(CN3CCOCC3)cc(Cl)c3cccnc23)cc1	p53ts 39C kill inconclusive
CC(=O)SC1CC2=CC(=O)CC[C@@]2(C)C2CC[C@@]3(C)[C@@H](CC[C@@]34CCC(=O)O4)C12 (some centres not stated)	none (no result: IkB signaling)
COc1ccc(Nc2cc(C(=O)NCCCN3CCN(c4ccccc4F)CC3)c3ccccc3n2)c(OC)c1	p53ts 39C kill inconclusive, IkB signaling inconclusive
COc1cc(C(=O)Oc2c(CN3CCOCC3)cc(Cl)c3cccnc23)cc(OC)c1OC	p53ts 39C kill 13µM, IkB signaling inconclusive, p53ts 32C kill inconclusive
CCCCS(=O)(=O)c1oc(-c2ccc(F)cc2)nc1S(=O)(=O)c1ccccc1	p53ts 39C kill 2µM, IkB signaling inconclusive, p53ts 32C kill 10µM
Cc1ccc(NC(=O)CSc2nc3n[nH]c(C)c3c(=N)n2-c2cccc(C)c2)cc1	IkB signaling inconclusive
COc1ccc(NC(=O)Nc2ccccc2OCc2cc(=O)n3ccccc3n2)c(OC)c1	p53ts 39C kill 16µM, p53ts 32C kill inconclusive
COc1ccc(CCN(Cc2cc3cc(C)ccc3[nH]c2=O)C(=O)N2CCCC2)cc1OC	none
COc1cccc(Cn2c(=O)c(-c3ccc(F)cc3)nc3cnc(N4CCOCC4)nc32)c1	none
Cc1ccc(C)c2[nH]c(=O)c(CCNC(=O)c3cc4ccccc4o3)cc12	none
CCN(CC)CCCNC(=O)c1ccc2c(c1)N(Cc1c(F)cccc1Cl)C(=O)c1ccccc1S2	p53ts 39C kill 13µM, IkB signaling inconclusive
CC(C)=C1C(=O)C(c2ccccc2)=C2CN3C(=O)N(CCc4ccccc4)C(=O)[C@]3(Cc3ccc(C(F)(F)F)cc3)[C@H]21	none (no result: IkB signaling)
O=c1[nH]c(C2CCCN(S(=O)(=O)c3ccccc3)C2)nc2c1nnn2Cc1ccccc1 (configuration not stated)	none
CN(C)CCN(c1ccccn1)c1ccccn1	none
COc1ccccc1-c1cc(C(=O)Nc2c(C)nn(Cc3ccc(Cl)cc3)c2C)no1	p53ts 39C kill 13µM, IkB signaling inconclusive, p53ts 32C kill inconclusive
Cc1cc(Nc2cccc(F)c2)nc(-c2ccccc2O)n1	p53ts 39C kill 16µM, IkB signaling inconclusive, p53ts 32C kill inconclusive
CCOC(=O)c1c(C)oc2c1c(C(c1cccnc1)N1CCN(C)CC1)c(O)c1ccccc12 (configuration not stated)	IkB signaling inconclusive
Cc1cc(C)c2sc(N3CCN(C(=O)C4CC4)CC3)nc2c1	p53ts 39C kill 7.94µM, p53ts 32C kill inconclusive
CC1(C)C(=O)NC2=C1C(=O)C(=O)c1ccccc12	p53ts 39C kill 1µM, IkB signaling inconclusive, p53ts 32C kill 1.3µM
Cc1occc1C(=O)Nc1ccc2c(c1)OCCO2	p53ts 39C kill inconclusive, p53ts 32C kill inconclusive
CC(C)CN1CCCC2(CCN(C(=O)c3ccco3)CC2)C1	none (no result: Imprint erasure)
Cc1ccc(S(=O)(=O)N[C@H](CO)C(=O)O)cc1	none
O=C(Nc1ccc(NC(=O)C2CC2)nc1)c1ccccn1	p53ts 39C kill 6.31µM, IkB signaling inconclusive, p53ts 32C kill 12.6µM
CC(C)c1ccc(-c2nnn(CCC(=O)O)n2)cc1	p53ts 39C kill inconclusive, IkB signaling inconclusive, p53ts 32C kill 10µM
CC(=O)Nc1ccc(S(=O)(=O)Nc2cccc(-c3ccc(N4CCC(C)CC4)nn3)c2)cc1	p53ts 39C kill 3.5µM, IkB signaling inconclusive, p53ts 32C kill 2.5µM
Cc1ccc2[nH]c(-c3ccccc3)cc(=O)c2c1	p53ts 39C kill 5.01µM, p53ts 32C kill 6.31µM
C[C@H](Cc1ccc(O)c(O)c1)[C@@H](C)Cc1ccc(O)c(O)c1	p53ts 39C kill 20µM, p53ts 32C kill inconclusive
